Assay [1] can be described thus: anti-His antibody binders, primary screen, artefact control for SMM control protein annotation, biochemical, small-molecule microarray, 635 nm fluorescence (AID 1128).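 Further: score merges feature fluorescence with signal-to-noise for each printed compound spot.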 As to conditions: anti-His Alexa647 antibody binding, higher = more signal.
Assay [2] concerns Human papillomavirus type 1a E7 protein (residues 1-88). In words: HPV1a E7 small-molecule binders, primary screen, biochemical, small-molecule microarray, residues 1-88, 635 nm (AID 1129). To be noted: small-molecule microarray binding, fluorescence 635 nm; higher = more signal.
Assay [3] has as its target Focal adhesion kinase 1 (Homo sapiens) (UniProt Q05397). Briefly: small-molecule microarray binders of FAK, primary screen, biochemical, 635/667 nm fluorescence, BSA, DTT (AID 1130).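 Further: composite of spot emission at 667 nm and signal to noise over triplicate slides.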 To be noted: PTK2 binding, 635 nm fluorescence, higher = more signal.
The subject of assay [4] is Fibrinogen (Alexa647-labelled). Briefly: fibrinogen binders on compound microarrays, profiling panel, artefact control for SMM control-protein annotation, biochemical, small-molecule microarray, 635/667 nm fluorescence (AID 1131).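 Further: z-score merges 667 nm fluorescence with per-spot signal-to-noise over triplicate slides.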 As to conditions: fibrinogen-A647 binding fluorescence, higher = more signal.
In assay [5] the target is Follistatin (Homo sapiens) (UniProt P19883). In words: follistatin binders on small-molecule microarrays, primary screen, biochemical, small-molecule microarray, 635/667 nm fluorescence (AID 1132). To be noted: FST binding, 635 nm fluorescence, higher = more signal.
Chain of Follistatin (Homo sapiens) (P19883 whole entry, looked up): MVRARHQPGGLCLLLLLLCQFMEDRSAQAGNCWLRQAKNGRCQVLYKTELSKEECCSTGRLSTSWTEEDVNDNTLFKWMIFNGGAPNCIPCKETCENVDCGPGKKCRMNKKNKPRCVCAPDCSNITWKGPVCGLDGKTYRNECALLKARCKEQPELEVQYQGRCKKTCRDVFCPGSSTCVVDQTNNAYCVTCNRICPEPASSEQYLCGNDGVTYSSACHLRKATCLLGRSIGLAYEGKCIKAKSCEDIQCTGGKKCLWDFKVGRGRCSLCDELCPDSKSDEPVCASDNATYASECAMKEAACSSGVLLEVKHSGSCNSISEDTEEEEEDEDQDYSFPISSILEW
Assay [6] deals with Fibroblast growth factor 2 (Homo sapiens) (UniProt P09038). In words: FGF2 binders on small-molecule microarrays, primary screen, biochemical, small-molecule microarray, 635/667 nm fluorescence (AID 1133). To be noted: small-molecule microarray binding, FGF2, fluorescence 635/667; higher = more signal.
Chain of Fibroblast growth factor 2 (Homo sapiens) (P09038 whole entry, looked up): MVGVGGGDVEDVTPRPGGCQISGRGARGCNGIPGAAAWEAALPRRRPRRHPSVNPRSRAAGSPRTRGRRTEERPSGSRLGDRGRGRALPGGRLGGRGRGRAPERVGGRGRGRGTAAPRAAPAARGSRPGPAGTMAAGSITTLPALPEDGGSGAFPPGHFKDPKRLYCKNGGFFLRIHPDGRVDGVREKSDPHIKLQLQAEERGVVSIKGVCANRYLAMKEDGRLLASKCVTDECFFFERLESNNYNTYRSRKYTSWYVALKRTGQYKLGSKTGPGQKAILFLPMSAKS
The nature of assay [7]: mitochondrial membrane potential change in A549 cells, profiling panel, cell-based, JC-1 fluorescence, basal, 24 h, 100 nL (AID 1138).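 Further: A549 lung adenocarcinoma cells under basal conditions with no added stimulus; test concentration not given here.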 As to conditions: higher = more signal.
The test system of a further assay is Lefty1. Briefly: Lefty1 binders on small-molecule microarrays, primary screen, biochemical, small-molecule microarray, 635/667 nm fluorescence (AID 1139). To be noted: small-molecule microarray binding, fluorescence 635/667; higher = more signal.
Assay [8] has as its system wheat germ agglutinin (Triticum aestivum), Alexa647-labelled. Briefly: wheat germ agglutinin binders on compound microarrays, profiling panel, artefact control for SMM control-protein annotation, biochemical, small-molecule microarray, 635/667 nm fluorescence (AID 1140).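 Further: score merges 667 nm feature emission with signal to noise over triplicate slides.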 As to conditions: WGA-A647 binding, 635 nm fluorescence, higher = more signal.
In assay [9] the target is Luciferin 4-monooxygenase (Photinus pyralis) (UniProt P08659). Briefly: firefly luciferase enzyme inhibitors, primary screen, biochemical, luminescence, purified enzyme, 2006 set (AID 1141).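 Further: cell-free assay with purified firefly luciferase at 100 ng per well in PBS; test concentration not given here.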 As to conditions: SteadyGlo luminescence, 30 min, higher = more signal, called active from +8 up or from −8 down.
Chain of Luciferin 4-monooxygenase (Photinus pyralis) (P08659 whole entry, looked up): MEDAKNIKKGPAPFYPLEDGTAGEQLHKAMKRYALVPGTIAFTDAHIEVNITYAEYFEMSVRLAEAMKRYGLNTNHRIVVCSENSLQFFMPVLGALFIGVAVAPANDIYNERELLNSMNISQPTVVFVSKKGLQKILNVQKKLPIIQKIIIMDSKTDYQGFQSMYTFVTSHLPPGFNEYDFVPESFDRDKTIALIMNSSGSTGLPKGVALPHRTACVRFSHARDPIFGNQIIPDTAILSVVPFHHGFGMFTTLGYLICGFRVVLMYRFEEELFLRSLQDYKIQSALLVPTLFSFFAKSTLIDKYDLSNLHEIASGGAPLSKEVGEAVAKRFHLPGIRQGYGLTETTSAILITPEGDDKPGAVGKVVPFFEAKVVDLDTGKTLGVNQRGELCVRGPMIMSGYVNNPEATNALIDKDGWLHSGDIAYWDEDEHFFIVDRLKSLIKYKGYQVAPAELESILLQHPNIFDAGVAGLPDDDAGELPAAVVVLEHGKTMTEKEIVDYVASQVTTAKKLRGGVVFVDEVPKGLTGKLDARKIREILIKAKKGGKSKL
Assay [10] concerns Wnt5a (protein binding on small-molecule microarray). In words: Wnt5a binders on small-molecule microarray, primary screen, biophysical, 635/667 nm fluorescence (AID 1142).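 Further: fluorescence read at 667 nm with signal to noise per printed feature.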 To be noted: 635 nm fluorescence, higher = more signal.
A short description of assay [11]: cell viability in Huh7 cells, primary screen, cytotoxicity control for HCV replication inhibitor project, CellTiter-Glo luminescence, basal, 48 h (AID 1143).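 Further: Huh7 hepatoma cells carrying a hepatitis C replication reporter with no stimulus; test concentration not given here.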 As to conditions: Huh7 HCV replicon, higher = more signal, called active from +8 up or from −8 down.
A short description of assay [12]: P. aeruginosa biofilm formation inhibitors, primary screen, PAO1 strain, BacTiter-Glo luminescence, LB-PBS (AID 1144). As to conditions: 12 h, higher = more signal.
Assay [13] in a line: CREB reporter modulators without forskolin, primary screen, cell-based, PC12, CRE-LacZ reporter, unstimulated (AID 1145). To be noted: no forskolin, luminescence, 4.5 h, higher = more signal, called active from +8 up or from −8 down.
Assay [14] can be described thus: CREB reporter modulators under forskolin, primary screen, cell-based, PC12, CRE-LacZ reporter, forskolin-stimulated (AID 1146).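 Further: PC12 cells with 6xCRE LacZ reporter stimulated by forskolin 10 µM; beta-galactosidase reporter signal reflecting CREB driven transcription.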 As to conditions: luminescence, 4.5 h, higher = more signal, called active from +8 up or from −8 down.
In assay [15] the target is Streptavidin (Streptomyces avidinii) (UniProt P22629). In words: streptavidin binders on small-molecule microarray, primary screen, artefact control for SMM compound annotation, biophysical, 635/667 nm fluorescence (AID 1147).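 Further: signal reflects streptavidin binding to arrayed compounds as a control protein.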 As to conditions: streptavidin binding, higher = more signal.
Chain of Streptavidin (Streptomyces avidinii) (P22629 whole entry, looked up): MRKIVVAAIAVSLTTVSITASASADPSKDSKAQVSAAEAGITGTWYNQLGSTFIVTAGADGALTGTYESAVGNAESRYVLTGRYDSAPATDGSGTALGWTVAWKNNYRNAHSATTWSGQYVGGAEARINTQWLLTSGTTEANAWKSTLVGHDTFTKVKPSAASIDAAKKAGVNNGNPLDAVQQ
A short description of assay [16]: small-molecule binders of probe aInhba, primary screen, biochemical, small-molecule microarray, 635/667 nm fluorescence (AID 1148).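 Further: score merges 667nm spot fluorescence with signal-to-noise for antibody binding to printed compounds.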 As to conditions: higher = more signal.
In assay [17] the target is Torsin-1A (Homo sapiens) (UniProt O14656). Briefly: torsin A binders from cell lysate, primary screen, small-molecule microarray, wild-type, 635/667 nm (AID 1149). To be noted: COS7 hTOR1A-WT lysate, 635 nm fluorescence, higher = more signal.
Chain of Torsin-1A (Homo sapiens) (O14656 whole entry, looked up): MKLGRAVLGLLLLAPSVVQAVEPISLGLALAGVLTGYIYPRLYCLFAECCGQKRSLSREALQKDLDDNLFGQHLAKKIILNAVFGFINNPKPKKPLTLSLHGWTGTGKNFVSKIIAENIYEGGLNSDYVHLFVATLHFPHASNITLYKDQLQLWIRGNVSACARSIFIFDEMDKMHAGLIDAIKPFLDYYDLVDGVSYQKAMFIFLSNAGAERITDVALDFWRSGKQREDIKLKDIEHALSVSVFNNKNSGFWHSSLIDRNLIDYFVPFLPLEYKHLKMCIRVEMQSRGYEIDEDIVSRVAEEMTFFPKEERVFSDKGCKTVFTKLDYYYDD
The target is the same in assay [18]. Briefly: small-molecule binders of mutant TOR1A in lysate, primary screen, cell lysate, small-molecule microarray, COS7 lysate, 635/667 nm fluorescence (AID 1150).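 Further: score pools 667 nm emission and signal to noise measuring lysate protein binding.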 To be noted: COS7 hTOR1A mutant lysate, 635 nm fluorescence, higher = more signal.
Assay [19] concerns Sonic hedgehog protein (Shh). Briefly: small-molecule binders of Shh protein, primary screen, biochemical, small-molecule microarray, 635/667 nm fluorescence (AID 1151).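 Further: Shh protein binding to compounds spotted on small-molecule microarray slides; score combines spot fluorescence intensity with signal-to-noise across triplicate slides.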 As to conditions: small-molecule microarray binding, 635 nm fluorescence; higher = more signal.

SMILES strings stand for the structures. Active and inactive are the calls of the source. Unless noted, how the calls were made is not given here.

Chain of Focal adhesion kinase 1 (Homo sapiens) (Q05397 whole entry, looked up): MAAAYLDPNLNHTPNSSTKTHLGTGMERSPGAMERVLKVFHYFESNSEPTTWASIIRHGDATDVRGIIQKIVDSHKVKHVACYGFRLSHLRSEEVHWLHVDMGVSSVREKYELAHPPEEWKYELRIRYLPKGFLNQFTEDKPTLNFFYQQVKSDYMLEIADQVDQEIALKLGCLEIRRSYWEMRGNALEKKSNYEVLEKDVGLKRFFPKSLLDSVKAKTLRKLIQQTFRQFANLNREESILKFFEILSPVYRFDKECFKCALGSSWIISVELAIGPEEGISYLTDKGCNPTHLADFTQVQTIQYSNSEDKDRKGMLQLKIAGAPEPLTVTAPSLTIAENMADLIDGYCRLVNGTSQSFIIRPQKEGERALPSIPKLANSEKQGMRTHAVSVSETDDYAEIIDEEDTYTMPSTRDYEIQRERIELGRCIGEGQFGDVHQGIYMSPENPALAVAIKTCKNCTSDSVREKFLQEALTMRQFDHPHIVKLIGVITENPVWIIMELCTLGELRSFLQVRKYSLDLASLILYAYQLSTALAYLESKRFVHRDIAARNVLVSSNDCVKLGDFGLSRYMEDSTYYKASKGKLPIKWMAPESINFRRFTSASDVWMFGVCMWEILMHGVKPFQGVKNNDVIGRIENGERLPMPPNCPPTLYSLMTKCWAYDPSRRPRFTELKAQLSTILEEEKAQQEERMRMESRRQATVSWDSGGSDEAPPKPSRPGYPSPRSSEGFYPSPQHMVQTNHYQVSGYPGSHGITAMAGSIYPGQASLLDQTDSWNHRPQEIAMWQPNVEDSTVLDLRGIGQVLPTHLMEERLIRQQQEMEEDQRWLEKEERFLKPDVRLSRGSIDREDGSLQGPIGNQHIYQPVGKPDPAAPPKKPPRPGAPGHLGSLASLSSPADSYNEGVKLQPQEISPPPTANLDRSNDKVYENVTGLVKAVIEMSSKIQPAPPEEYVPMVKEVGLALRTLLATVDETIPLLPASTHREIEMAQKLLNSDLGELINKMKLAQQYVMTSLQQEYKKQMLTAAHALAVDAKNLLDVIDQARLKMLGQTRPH

Consider `CCCNC(=O)[C@@H]1c2ccccc2C(=O)N(CC23CC4CC(CC(C4)C2)C3)[C@H]1c1ccc(CO)cc1`, for which the composite z-score in [1] came to 0.618; in [2], 1.23; in assay [3], 0.734; in assay [4] it was 0.957; in assay [5] it was 1.34; in assay [6], 0.871. The composite z-score in the assay on Lefty1 was 0.798; in assay [8], 0.562; in assay [10] it was 0.435; in assay [15], 0.673; in assay [16], -0.118; with Torsin-1A (Homo sapiens) [17], 0.92. Moreover, the composite z-score is -0.0207 with Torsin-1A (Homo sapiens) [18] and 1.05 in assay [19]. Besides, the z-score in [7] was -1.17; in [9], 0.411 (inactive); in [11], -4.68 (inactive); in assay [12], -0.929 (inactive); in [13], 0.764 (inactive); in assay [14], -0.517 (inactive).
`CN(C)CCCCNC(=O)[C@H]1C[C@H]2C(=O)N[C@@H](CCCC[N+](C)(C)C)C(=O)N2[C@H]1c1cccc(OCCO)c1`: the composite z-score came to 1.06 in assay [1]; 0.809 in assay [2]; 0.373 in [3]; 0.54 in [4]; 1.35 in assay [5]; 1.67 in assay [6]. For the same compound, the composite z-score is 1.35 with Lefty1; 0.115 in assay [8]; 0.446 in assay [10]; 0.773 in assay [15]; 0.0228 in assay [16]; 1.04 with Torsin-1A (Homo sapiens) [17]. The composite z-score worked out at 1.01 with Torsin-1A (Homo sapiens) [18] and 2.01 in assay [19]. Moreover, the z-score in assay [7] was -0.312; in [9], 0.53 (inactive); in [11] it was -0.255 (inactive); in [12], -1.16 (inactive); in [13], -0.659 (inactive); in assay [14] it was -0.197 (inactive).
`NCCCCCCNC(=O)[C@H]1C[C@H]2C(=O)N3CCC[C@H]3C(=O)N2[C@H]1c1ccc(O)cc1`: the composite z-score is 2.79 in assay [1]; 0.609 in [2]; 1.1 in [3]; 0.437 in [4]; 1.36 in assay [5]; 1.66 in [6]. Also, the composite z-score came out at 0.918 with Lefty1; 0.752 in assay [8]; 0.214 in assay [10]; 0.0381 in assay [15]; 0.0047 in assay [16]; 0.624 with Torsin-1A (Homo sapiens) [17]. The composite z-score in the assay with Torsin-1A (Homo sapiens) [18] was 0.553; in [19] it was 1.86. The z-score is -0.712 in [7]; 0.24 (inactive) in assay [9]; -0.734 (inactive) in [11]; 0.131 (inactive) in [12]; 0.0084 (inactive) in [13]; -0.27 (inactive) in assay [14].
In the case of `O=C1C[C@@](C(=O)O)(c2ccc([N+](=O)[O-])cc2)[C@@H](c2ccc(CO)cc2)N1CC12CC3CC(CC(C3)C1)C2`, the composite z-score in assay [1] was 1.2; in assay [2] it was 1.19; in assay [3], 0.486; in [4], 0.732; in [5] it was 0.563; in assay [6], -0.119. For the same compound, the composite z-score with Lefty1 is 0.43; in [8], 1.02; in [10], 0.319; in assay [15] it was 0.791; in assay [16], -0.0759; with Torsin-1A (Homo sapiens) [17] it was 0.734. Also, the composite z-score worked out at 0.949 with Torsin-1A (Homo sapiens) [18] and 1.76 in assay [19]. The z-score in assay [7] is 2.19; in assay [9], -0.162 (inactive); in assay [11], -5.13 (inactive); in assay [12], -1.03 (inactive); in assay [13], -0.322 (inactive); in [14] it was 0.351 (inactive).
Consider `CCOC(=O)C[C@H]1[C@H](OC(=O)c2cc3ccccc3oc2=O)[C@@H](NC(=O)c2ccc3ccccc3n2)c2cc(OCCCO)ccc2N1C(=O)c1ccc2ccccc2n1`, for which the composite z-score in assay [1] amounted to 0.81; in assay [2], 0.784; in assay [3] it was 0.114; in [4], 0.541; in assay [5], 0.99; in assay [6] it was 0.818. The composite z-score in the assay with Lefty1 turned out to be 1.44; in assay [8], 0.131; in [10] it was 0.27; in [15], 0.617; in [16], 0.539; with Torsin-1A (Homo sapiens) [17], 0.916. Moreover, the results for the composite z-score (with Torsin-1A (Homo sapiens) [18]; in [19]) were 0.378 and 1.46, respectively. The z-score in assay [7] is 1.1; in [9] it was -0.204 (inactive); in [11], -0.529 (inactive); in assay [12], 0.954 (inactive); in assay [13] it was 11.8 (active); in assay [14] it was -1.72 (inactive).

Values taken from PubChem BioAssay.
